Experimental data taken from PubChem BioAssay.
The source made the active and inactive calls. No rule for the calls is given here.

target: Pantothenate synthetase (Mycobacterium tuberculosis (strain ATCC 25618 / H37Rv)) (UniProt P9WIL5); assay: Coupled enzyme confirmation of inhibitors against recombinant Mtb PanC (AID 375); details: coupled enzyme assay; at 10 µM, stronger effect = higher value;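 also: 0% = full reaction with vehicle and 100% = no enzyme background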
Sequence (P9WIL5 whole entry, looked up): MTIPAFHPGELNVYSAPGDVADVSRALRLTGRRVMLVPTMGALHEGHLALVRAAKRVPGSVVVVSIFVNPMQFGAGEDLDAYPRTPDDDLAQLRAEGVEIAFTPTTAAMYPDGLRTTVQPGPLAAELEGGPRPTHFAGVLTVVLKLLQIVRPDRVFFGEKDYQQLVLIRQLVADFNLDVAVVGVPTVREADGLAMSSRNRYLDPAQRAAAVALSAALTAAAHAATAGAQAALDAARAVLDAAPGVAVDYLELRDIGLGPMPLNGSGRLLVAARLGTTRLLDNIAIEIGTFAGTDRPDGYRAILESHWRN

SMILES | inhibition
Cc1ccc(-c2cc(C(=O)Nc3cc(C)ccc3C)[nH]n2)c(O)c1 | 0% (inactive)
COc1ccc(C2=NO[C@@H]3C(=O)N(c4ccc5c(c4)OCCO5)C(=O)[C@H]23)cc1OC | 3% (inactive)
COC(=O)CSc1nnc(-c2ccncc2)o1 | 0% (inactive)
Cc1c(NC2=NC3(CCCCC3)Cc3ccccc32)c(=O)n(-c2ccccc2)n1C | 2% (inactive)
CCCCCCn1c(CN2CCCC(C)C2)nc2c1c(=O)n(C)c(=O)n2C (stereo not given) | 6% (inactive)
CCOc1nc(-c2ccccc2)ccc1-c1noc(-c2cccnc2)n1 | 0% (inactive)
Nc1cc(-c2ccc(Br)cc2)nn1S(=O)(=O)c1ccccc1 | 2% (inactive)
O=c1c2cnn(-c3ccccc3)c2ncn1/N=C/c1ccncc1 | 5% (inactive)
C=CCn1c(COc2cccc(C)c2)nnc1SCC(=O)NC(=O)NCc1ccco1 | 0% (inactive)
CC(C)(C)OC(=O)N1CCOCCOCCN(C(=O)OC(C)(C)C)CCOCCOCC1 | 0% (inactive)
CCCc1cc(=O)oc2c(C)c3occ(C)c3cc12 | 1% (inactive)
Cc1c(C(=O)NCc2ccoc2)oc2ccc3c(c12)C(=O)CC(C)(C)O3 | 2% (inactive)
CC(=O)OCC(=O)c1ccc2ccn(C(C)=O)c2c1 | 3% (inactive)
Cn1c(SCC(=O)N2CCOCC2)nnc1-c1cccc(NC(=O)c2ccccc2F)c1 | 0% (inactive)
O=C(Cn1nnc(-c2cccc(C(F)(F)F)c2)n1)NC(=O)NCc1ccco1 | 0% (inactive)
Cc1ccc(-n2ncc3c(=O)[nH]c(SCC(=O)N4CCN(c5ccccc5)CC4)nc32)cc1 | 0% (inactive)
Cc1cc(OCC(=O)N2CCOCC2)cc2oc(=O)c3ccccc3c12 | 0% (inactive)
CCOc1ccc(C(=O)CN2CCN(S(=O)(=O)c3ccc(OC)cc3)CC2)cc1 | 1% (inactive)
COc1ccc(C)cc1NC(=O)CN1CCN(S(=O)(=O)c2ccc(Cl)cc2)CC1 | 0% (inactive)
COC(=O)c1ccccc1NS(=O)(=O)c1ccc(F)cc1 | 0% (inactive)

SMILES | inhibition
COc1cccc(N(C(=O)c2ccco2)C(C(=O)NC2CCCC2)c2ccc(N(C)C)cc2)c1 (stereo not given) | 0% (inactive)
CCC(C)(C(=O)NC1CCCC1)N(C(=O)c1cnccn1)c1c(C)n(C)n(-c2ccccc2)c1=O (stereo not given) | 0% (inactive)
CCOc1ccc(-c2nc(N)ncc2-c2ccccc2)c(O)c1 | 0% (inactive)
COCCCNC(=O)c1ccc(CS(=O)(=O)c2ccc(OC)cc2)o1 | 9% (inactive)
CCC(NC(=O)Nc1cc(OC)c(OC)c(OC)c1)(C(F)(F)F)C(F)(F)F | 3% (inactive)
CCc1nc(N[C@@H](Cc2c[nH]c3ccccc23)C(=O)O)c2oc3ccccc3c2n1 | 13% (inactive)
Nc1nc2n(n1)C(c1c(F)cccc1Cl)CC(c1ccc(F)cc1)N2 (stereo not given) | 1% (inactive)
CC(=O)Nc1ccc(S(=O)(=O)N(CC(=O)O)Cc2ccccc2)cc1 | 7% (inactive)
Cc1cc(C)n2nc(S(=O)(=O)N(C)c3ccccc3)nc2n1 | 0% (inactive)
C1=Nc2c(NCc3ccccc3)ncnc2Oc2ccccc21 | 0% (inactive)
CN1CCc2c(sc3c2C(=O)NC(c2cccc(OC(=O)c4cccs4)c2)N3)C1 (stereo not given) | 0% (inactive)
Cn1c(C(=O)NCCCN2CCCCCC2)cc2c(=O)n(C)c3ccccc3c21 | 0% (inactive)
CC(=O)c1cccc(NC(=O)CCNS(=O)(=O)c2cccc3nsnc23)c1 | 0% (inactive)
C=C(Cl)COc1ccc2c(C)cc(=O)oc2c1 | 2% (inactive)
Cn1c(C(=O)NCC2CCCO2)cc2c(=O)[nH]c3ccccc3c21 (stereo not given) | 8% (inactive)
CCOC(=O)C(NC(C)=O)(NS(=O)(=O)c1ccccc1)C(F)(F)F (stereo not given) | 2% (inactive)
CCOC(=O)CNC(=O)c1c(C)nn(-c2ccccc2)c1Cl | 0% (inactive)
COc1ccc(CCNc2oc(COc3ccc(F)cc3)nc2C#N)cc1 | 0% (inactive)
CCOc1ccccc1NS(=O)(=O)c1c(C)noc1C | 0% (inactive)
CCC1(C)Cc2c(C#N)c(N)n(-c3ccccc3)c(=O)c2CO1 (stereo not given) | 0% (inactive)
